According to the supplement of paper PMC6555819:

How the values were obtained:
Assay in all cases: PBM binding z-score (relative to random genomic background probes); higher = stronger binding; sequences stand for … in GC…GCGATTGACAGCGTAGAATGAAGG
[1] = system: FXR:RXRa (NR concentration 270 nM, RXRa partner concentration 90 nM)
Procedure, shortened: (§1)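 Custom Agilent 4×180K protein-binding microarrays carried double-stranded probes, each with a 34-nt variable region. These regions held direct-repeat seeds, single-nucleotide variants, half-site ablations and random human genomic background sequences. Ligand-free nuclear receptor dimers were incubated on the arrays for 1 h, antibodies against each partner (one per run) detected binding, and scanned fluorescence was regression-normalized. Binding z-scores take the random background probes as reference.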

[2] = system: LXRa:RXRa (NR concentration 270 nM, RXRa partner concentration 90 nM)
Procedure, shortened: as §1

[3] = system: LXRa homodimer (NR concentration 270 nM)
Procedure, shortened: as §1

[4] = system: LXRb:RXRa (NR concentration 270 nM, RXRa partner concentration 90 nM)
Procedure, shortened: as §1

[5] = system: LXRb homodimer (NR concentration 270 nM)
Procedure, shortened: as §1

[6] = system: PPARa:RXRa (NR concentration 270 nM, RXRa partner concentration 90 nM)
Procedure, shortened: as §1

[7] = system: PPARg:RXRa (NR concentration 180 nM, RXRa partner concentration 90 nM)
Procedure, shortened: as §1

[8] = system: PPARg:RXRa 270nM:90nM, anti-RXR (NR concentration 270 nM, RXRa partner concentration 90 nM)
Procedure, shortened: as §1

[9] = system: PPARg:RXRa 30nM:10nM, anti-RXR (NR concentration 30 nM, RXRa partner concentration 10 nM)
Procedure, shortened: as §1

[10] = system: PPARg:RXRa 90nM:30nM, anti-RXR (NR concentration 90 nM, RXRa partner concentration 30 nM)
Procedure, shortened: as §1

[11] = system: PPARg:RXRa DBDmut IVT, anti-RXR (DBD mutation: RXRa K156A/R161A, NR concentration 270 nM, RXRa partner concentration 90 nM)
Procedure, shortened: as §1

[12] = system: PPARg:RXRa IVT, anti-PPARg (NR concentration 270 nM, RXRa partner concentration 90 nM)
Procedure, shortened: as §1

[13] = system: PPARg DBDmut:RXRa IVT, anti-PPARg (DBD mutation: PPARg1 K132A/R137A, NR concentration 270 nM, RXRa partner concentration 90 nM)
Procedure, shortened: as §1

[14] = system: PPARg DBDmut IVT, anti-PPARg (DBD mutation: PPARg1 K132A/R137A, NR concentration 270 nM)
Procedure, shortened: as §1

[15] = system: PPARg homodimer (NR concentration 180 nM)
Procedure, shortened: as §1

[16] = system: PXR:RXRa (NR concentration 270 nM, RXRa partner concentration 90 nM)
Procedure, shortened: as §1

[17] = system: PXR homodimer (NR concentration 270 nM)
Procedure, shortened: as §1

[18] = system: RARa:RXR (NR concentration 270 nM, RXRa partner concentration 90 nM)
Procedure, shortened: as §1

[19] = system: RARa homodimer (NR concentration 270 nM)
Procedure, shortened: as §1

[20] = system: RARb:RXRa (NR concentration 270 nM, RXRa partner concentration 90 nM)
Procedure, shortened: as §1

Sequence | PBM binding z-score [1] | PBM binding z-score [2] | PBM binding z-score [3] | PBM binding z-score [4] | PBM binding z-score [5] | PBM binding z-score [6] | PBM binding z-score [7] | PBM binding z-score [8] | PBM binding z-score [9] | PBM binding z-score [10] | PBM binding z-score [11] | PBM binding z-score [12] | PBM binding z-score [13] | PBM binding z-score [14] | PBM binding z-score [15] | PBM binding z-score [16] | PBM binding z-score [17] | PBM binding z-score [18] | PBM binding z-score [19] | PBM binding z-score [20]
CCTTACGGGTCACTGACAGGTAATAGCATTTGGA | 5.68 | 3.58 | 0.0221 | 3.16 | -0.0553 | 5.08 | 4.51 | 4.42 | 1.29 | 3.12 | 3.21 | 3.64 | 1.3 | 1.52 | 4.26 | 2.95 | -0.116 | 4.05 | 1.66 | 3.79
ACTAGTTGGTCAGCTGCGGTCACACACAATTCGG | 0.216 | 0.737 | 1.43 | 0.671 | 0.37 | 0.527 | 0.606 | 0.528 | -0.0871 | 0.128 | 1.11 | 1.54 | 0.929 | 0.572 | 0.275 | 1.27 | 0.281 | 1.42 | 0.564 | 2.26
CAAGCTAGGTCAAGGTCAAAGTCGGTTTGTGCCA | 6.4 | 5.71 | 4.42 | 4.74 | 1.37 | 5.36 | 5.58 | 5.39 | 2.37 | 4.73 | 4.41 | 5.17 | -0.662 | 0.302 | 3.54 | 5.15 | 1.35 | 5.06 | 1.43 | 5.2
AGGATGAGGTTATTAAGATCAGGGAATTGCGGTC | 2.1 | 1.84 | 0.789 | 1.65 | 0.764 | 2.29 | 1.06 | 1.24 | 0.391 | 0.788 | 0.511 | 0.741 | 0.904 | 0.665 | 1.83 | 1.69 | 1.82 | 1.53 | 0.954 | 1.72
CCTAGTTTGTCAGGAGGTCACACACCGGATATGA | 3.37 | 3.76 | 3 | 3.64 | 1.48 | 4.17 | 2.45 | 3.15 | 1.26 | 2.39 | 1.14 | 2.9 | 1.37 | 1.6 | 4.45 | 4.63 | 1.7 | 5.02 | 2.79 | 3.46
CCTACTCGGCCAAAGGTCATTGATTCCAATGCTC | 4.86 | 5.54 | 4.99 | 5.12 | 1.98 | 6.14 | 10.1 | 9.26 | 8.85 | 9.61 | 3.3 | 5.09 | 0.222 | -0.127 | 3.85 | 5.38 | 2.54 | 5.95 | 1.19 | 4.56
GATACAGGGTCAAGCCCAGAGTACGCGTATTGAT | 7.02 | 4.26 | -0.0405 | 3.88 | -0.376 | 5.68 | 6.04 | 5.82 | 2.34 | 4.41 | 3.47 | 4.08 | 0.821 | -0.0259 | 2.23 | 3.87 | 0.125 | 4.85 | 0.476 | 4.53
GCGACTGGGGCAAAGCAGGTTGCCATAAGGTTGG | -0.377 | -0.798 | -0.715 | -0.849 | -1.26 | 0.461 | 0.599 | 1.15 | -0.358 | 0.243 | 4.34 | 3.1 | -0.486 | -0.871 | -0.00419 | -0.373 | -0.521 | -0.163 | -0.719 | 0.412
CAAACTAGGTCACAGGTCAAAGTCGAGCCAACCA | 6.7 | 5.19 | 3.25 | 4.68 | 1.16 | 6.88 | 12.3 | 9.67 | 10.4 | 11 | 8.4 | 9.27 | 4.16 | 4.09 | 4.17 | 4.41 | 0.711 | 5.81 | 0.827 | 4.7
ATCTCTAGGTAAGACTTAGTTCAGTGAAGAACGC | 0.399 | 0.643 | 0.399 | 0.303 | 0.796 | 0.394 | 0.205 | 0.542 | 0.399 | 0.438 | 1.88 | 1.57 | 0.722 | 0.771 | 1.4 | 0.684 | 0.67 | 0.614 | 1.01 | 0.573
ACAGACAGGTGAGTGAAGGTAAGTCAGCTGGACG | 0.17 | 0.000763 | -0.483 | -0.528 | -0.65 | 0.236 | 0.568 | -0.129 | -0.0839 | -0.0489 | 0.544 | 0.594 | -0.101 | -0.745 | -0.0235 | -0.37 | -0.45 | 0.0462 | -0.141 | 0.623
TGAATGAGGTTATTAGATCAGGGAACGTTGCAAA | 1.98 | 1.62 | 0.0291 | 1.3 | 0.0407 | 3.09 | 2.46 | 2.61 | 0.886 | 1.65 | 2.05 | 2.98 | 1.48 | 0.859 | 0.948 | 0.902 | 0.241 | 1.43 | 0.496 | 1.24
CCTAGCAGGCCAGGGTCATTCAAGCATTTCGCTT | 2.69 | 2.29 | -0.0917 | 2.54 | -0.65 | 3.66 | 0.697 | 1.82 | -0.631 | 0.991 | 0.315 | 0.694 | -0.751 | -1.91 | 1.59 | 3.11 | -0.0887 | 3.29 | -0.222 | 2.57
GCAGATAGGTGAAACGCAGGTAACTCAGGGTGGC | -0.146 | 0.0468 | -0.529 | -0.0922 | -1.28 | 1.27 | 0.838 | 0.277 | -0.496 | 0.174 | 3.27 | 1.58 | 0.0261 | -0.672 | -0.419 | -0.335 | -0.798 | 0.347 | -0.582 | 0.748
